# Laboratory results published in PubChem BioAssay (EPA / NIEHS).
# Values joined by “and” are separate entries in the source; they are usually repeats but may differ in a detail not shown here. Identical values can stand only once. Results filed as inconclusive are left out. A structure can be active in one record and inactive in another. Active and inactive are the calls of the source. How the source made its calls, unless noted: active means hit-call score of the fitted dose curve at least 0.9, where 1 is the maximum; inconclusive means response in the unintended direction; inactive means score below 0.9.
# Key:
# [1] = target: Glutamate receptor ionotropic, kainate 1 (Rattus norvegicus) (UniProt P22756); test: NVS_IC_rKAR: NovaScreen (NVS) Ion Channel Assay for rat Kainic Acid Receptors (KAR) (AID 2283334; active means hit-call score of the fitted dose curve at least 0.9, where 1 is the maximum; inactive means score below 0.9)
# Glutamate receptor ionotropic, kainate 1 (Rattus norvegicus), sequence (P22756 whole entry, looked up): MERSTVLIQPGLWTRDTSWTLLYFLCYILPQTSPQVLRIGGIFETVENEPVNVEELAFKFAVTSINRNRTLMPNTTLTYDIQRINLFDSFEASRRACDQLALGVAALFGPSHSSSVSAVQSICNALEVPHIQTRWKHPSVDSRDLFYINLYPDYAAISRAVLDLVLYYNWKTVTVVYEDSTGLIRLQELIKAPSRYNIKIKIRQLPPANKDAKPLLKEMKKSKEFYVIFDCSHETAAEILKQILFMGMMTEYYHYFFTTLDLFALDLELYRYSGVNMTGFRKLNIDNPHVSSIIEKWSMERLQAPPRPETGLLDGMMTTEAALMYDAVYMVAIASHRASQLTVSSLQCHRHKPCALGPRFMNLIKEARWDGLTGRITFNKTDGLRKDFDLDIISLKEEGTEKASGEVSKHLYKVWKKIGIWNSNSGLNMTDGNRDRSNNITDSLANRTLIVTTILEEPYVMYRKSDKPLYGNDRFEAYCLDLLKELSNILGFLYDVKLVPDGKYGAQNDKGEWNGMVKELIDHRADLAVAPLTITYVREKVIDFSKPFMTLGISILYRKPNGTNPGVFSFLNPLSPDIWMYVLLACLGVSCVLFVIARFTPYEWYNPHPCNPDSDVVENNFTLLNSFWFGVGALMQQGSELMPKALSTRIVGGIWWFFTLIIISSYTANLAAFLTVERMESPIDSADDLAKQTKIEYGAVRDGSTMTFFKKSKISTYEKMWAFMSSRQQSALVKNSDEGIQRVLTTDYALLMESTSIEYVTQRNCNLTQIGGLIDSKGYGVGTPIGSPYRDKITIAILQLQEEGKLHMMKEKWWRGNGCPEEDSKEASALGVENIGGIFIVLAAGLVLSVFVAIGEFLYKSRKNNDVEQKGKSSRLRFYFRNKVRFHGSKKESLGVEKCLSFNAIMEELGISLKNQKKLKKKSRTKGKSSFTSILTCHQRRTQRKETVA
# How it was run: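 Rat forebrain membrane preparation incubated 1 h with radioligand and test chemical; bound signal read by filtration and scintillation. Single-concentration screen at 25 uM, then concentration series to 50 uM maximum.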
# [2] = target: rat Peripheral-type Benzodiazepine Receptor (PBR), Tspo (gene 24230) (UniProt P16257); test: NVS_MP_rPBR: NovaScreen (NVS) Membrane Protein Assay for rat Peripheral-type Benzodiazepine Receptor (PBR) (AID 2283335)
# rat Peripheral-type Benzodiazepine Receptor (PBR), Tspo (gene 24230), sequence (P16257 whole entry, looked up): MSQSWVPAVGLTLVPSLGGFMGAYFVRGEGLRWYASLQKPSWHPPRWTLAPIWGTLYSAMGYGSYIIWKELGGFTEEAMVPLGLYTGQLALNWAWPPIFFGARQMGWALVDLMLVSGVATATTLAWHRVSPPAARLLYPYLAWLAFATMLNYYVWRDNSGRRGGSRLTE
# How it was run: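 Competitive displacement of specific radioligand from rat kidney membrane PBR, read by filtration and scintillation after 1 h. Compounds first tested at 25 uM in duplicate, then in concentration series; signal loss relative to DMSO.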
# [3] = NVS_IC_rCaBTZCHL: NovaScreen (NVS) Ion Channel Assay for Calcium Channel, Type L, Benzothiazepine Site (CaBTZCHL) (AID 2283337)
# How it was run: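 Test chemicals were added to rat cortical membranes and incubated 1.5 h with a tritiated or iodinated radioligand for the benzothiazepine site. Bound ligand was separated by filtration and counted. Actives from the 25 uM duplicate screen were retested in concentration series.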
# [4] = system: guinea pig Histamine Receptor (H2), gene 100729734; test: NVS_GPCR_gH2: NovaScreen (NVS) G Protein-Coupled Receptor Assay for guinea pig Histamine Receptor (H2) (AID 2283342)
# Experimental: NVS_GPCR_gH2 is a biochemical, single-readout assay that uses extracted gene-proteins from Guinea pig striatal membranes in a tissue-based cell-free assay. Measurements were taken 1 hour after chemical dosing in a 96-well plate.NVS_GPCR_gH2 is one of one assay component(s) measured or calculated from the NVS_GPCR_gH2 assay. It is designed to make measurements of radioligand binding, a form of binding reporter, as detected with scintillation counting signals by Filter-based radiodetection technology.Data from the assay component NVS_GPCR_gH2 was analyzed into 1 assay endpoint. This assay endpoint, NVS_GPCR_gH2, was analyzed in the positive analysis fitting direction relative to DMSO as the negative control and baseline of activity. Using a type of binding reporter, loss-of-signal activity can be used to understand changes in the binding as they relate to the gene Hrh2. Furthermore, this assay endpoint can be referred to as a primary readout, because the performed assay has only produced 1 assay endpoint. To generalize the intended target to other relatable targets, this assay endpoint is annotated to the gpcr intended target family, where the subfamily is rhodopsin-like receptor.
# Binding assays used specific radioligands (tritiated, iodinated) with non-radioactive competitive displacement ligands in agonist or antagonist protocols (as indicated) and various reference compounds and inhibitors to titrate specific binding to receptors and transporters. Most enzyme assays (CYPs, kinases, phosphatases, proteases, HDACs) used recombinant protein and specific substrates (fluorescence mostly, some colorimetric and radioactive) and inhibitors, followed by a biochemical separation of substrate and product. All assays for the biochemical HTS were initially run in duplicate at a single concentration (10 uM for CYP450 assays and 25 uM for all others). Assay-chemical combinations meeting a pre-defined threshold (e.g., 30% inhibition and other criteria defined below) were then run in singleton concentration-response format with maximum concentration of 20 uM for CYPs and 50 uM for all others. Each assay was run with positive and negative controls, and concurrent controls on every plate. The follow-up (secondary) screen tested active chemical-pairs in concentration series, as well as a few additional assays not tested in the primary screen, some selected negative inactives, and several cases re-run in the concentration series for confirmatory purposes.
# [5] = target: rat Glutamate, MK-801 Agonist Site (GluNMDA_MK801), Grin1 (gene 24408) (UniProt P35439); test: NVS_LGIC_rGluNMDA_MK801_Agonist: NovaScreen (NVS) Ligand-Gated Ion Channel Assay for rat Glutamate, MK-801 Agonist Site (GluNMDA_MK801) (AID 2283340)
# How it was run: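 Rat forebrain membrane preparation; MK-801-site radioligand binding read by filtration and scintillation after 1.5 h. Single-point 25 uM duplicate screen, followed by singleton concentration series to 50 uM max; DMSO baseline.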
# NCBI gene 100848466 = test: NVS_NR_bPR: NovaScreen (NVS) Nuclear Receptor Binding Assay for bovine Progextron Receptor (PR) (AID 2283343);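 further: actives lower bound radioligand signal below DMSO meaning displacement of the label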
# How it was run: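 Scintillation counts of bound radioligand were read 18 hours after chemical addition to membranes extracted from bovine uterus. Displacement was scored as loss of signal relative to DMSO controls. Screening began at 25 uM in duplicate.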
# [6] = target: bovine Gamma-Aminobutyric Acid Type A Receptor Agonist (GABAR Agonist), GABRA1 (gene 780973) (UniProt P08219); test: NVS_LGIC_bGABAR_Agonist: NovaScreen (NVS) Ligand-Gated Ion Channel Assay for bovine Gamma-Aminobutyric Acid Type A Receptor Agonist (GABAR Agonist) (AID 2283338)
# bovine Gamma-Aminobutyric Acid Type A Receptor Agonist (GABAR Agonist), GABRA1 (gene 780973), sequence (P08219 whole entry, looked up): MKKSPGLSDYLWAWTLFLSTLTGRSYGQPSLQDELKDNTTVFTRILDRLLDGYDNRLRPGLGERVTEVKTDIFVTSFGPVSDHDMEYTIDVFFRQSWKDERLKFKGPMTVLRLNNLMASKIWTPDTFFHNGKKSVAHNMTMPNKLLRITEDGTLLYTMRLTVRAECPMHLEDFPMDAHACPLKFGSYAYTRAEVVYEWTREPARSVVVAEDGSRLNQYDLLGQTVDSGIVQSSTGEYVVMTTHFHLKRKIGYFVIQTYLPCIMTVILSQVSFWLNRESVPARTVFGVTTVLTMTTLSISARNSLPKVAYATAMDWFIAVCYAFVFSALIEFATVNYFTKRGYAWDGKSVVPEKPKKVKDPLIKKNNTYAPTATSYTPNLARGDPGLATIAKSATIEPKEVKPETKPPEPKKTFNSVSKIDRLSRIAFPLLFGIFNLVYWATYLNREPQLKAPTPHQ
# How it was run: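 Radioligand binding to bovine cerebellar membranes in agonist format, read by filter-based scintillation counting after 1 h. Primary screen in duplicate at 25 uM, with actives followed in concentration series. Gain of signal versus DMSO.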
# [7] = target: Small conductance calcium-activated potassium channel protein 1 (Rattus norvegicus) (UniProt P70606); test: NVS_IC_rKCaCh: NovaScreen (NVS) Ion Channel Assay for rat Potassium Channel, Ca2+ Act., VI (KCaCh) (AID 2283336)
# Small conductance calcium-activated potassium channel protein 1 (Rattus norvegicus), sequence (P70606 whole entry, looked up): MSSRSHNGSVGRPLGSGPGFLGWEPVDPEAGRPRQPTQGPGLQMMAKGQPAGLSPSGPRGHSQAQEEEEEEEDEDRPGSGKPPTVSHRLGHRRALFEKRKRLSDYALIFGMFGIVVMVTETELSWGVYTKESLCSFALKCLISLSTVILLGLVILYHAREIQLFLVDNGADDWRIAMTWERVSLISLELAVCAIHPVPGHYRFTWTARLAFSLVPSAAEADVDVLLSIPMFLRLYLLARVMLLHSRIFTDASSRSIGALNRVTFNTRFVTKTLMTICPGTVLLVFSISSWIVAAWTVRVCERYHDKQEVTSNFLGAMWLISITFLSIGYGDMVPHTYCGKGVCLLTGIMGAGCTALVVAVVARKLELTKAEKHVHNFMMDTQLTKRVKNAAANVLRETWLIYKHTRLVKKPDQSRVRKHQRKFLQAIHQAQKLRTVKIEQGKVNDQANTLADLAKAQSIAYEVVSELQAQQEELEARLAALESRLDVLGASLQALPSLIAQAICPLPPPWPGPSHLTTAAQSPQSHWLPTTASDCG
# How it was run: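 Filter-based scintillation counting of radioligand bound to rat forebrain membrane preparations, measured 1 h after compound addition. Primary screen used 25 uM in duplicate, with concentration-response follow-up; signal decrease relative to DMSO marks activity.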
# [8] = target: rat Glycine Receptor, Strychnine-sensitive (GlyRStrySens), Glra1 (gene 25674) (UniProt P07727); test: NVS_LGIC_rGlyRStrySens: NovaScreen (NVS) Ligand-Gated Ion Channel Assay for rat Glycine Receptor, Strychnine-sensitive (GlyRStrySens) (AID 2283341)
# rat Glycine Receptor, Strychnine-sensitive (GlyRStrySens), Glra1 (gene 25674), sequence (P07727 whole entry, looked up): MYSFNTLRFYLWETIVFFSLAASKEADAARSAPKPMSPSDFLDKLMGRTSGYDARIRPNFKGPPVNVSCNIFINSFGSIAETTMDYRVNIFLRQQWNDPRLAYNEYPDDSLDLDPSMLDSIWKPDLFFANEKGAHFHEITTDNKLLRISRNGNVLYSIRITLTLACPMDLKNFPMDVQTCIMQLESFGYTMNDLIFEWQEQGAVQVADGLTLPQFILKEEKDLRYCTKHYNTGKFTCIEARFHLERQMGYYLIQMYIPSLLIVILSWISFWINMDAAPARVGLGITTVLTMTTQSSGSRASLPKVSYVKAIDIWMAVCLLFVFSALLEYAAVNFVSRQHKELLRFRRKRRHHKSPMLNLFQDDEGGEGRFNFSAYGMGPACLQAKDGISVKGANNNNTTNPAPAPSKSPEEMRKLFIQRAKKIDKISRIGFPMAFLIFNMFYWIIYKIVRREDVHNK
# Experimental: NVS_LGIC_rGlyRStrySens is a biochemical, single-readout assay that uses extracted gene-proteins from Rat spinal cord membranes in a tissue-based cell-free assay. Measurements were taken 1 hour after chemical dosing in a 48-well plate.NVS_LGIC_rGlyRStrySens is one of one assay component(s) measured or calculated from the NVS_LGIC_rGlyRStrySens assay. It is designed to make measurements of radioligand binding, a form of binding reporter, as detected with scintillation counting signals by Filter-based radiodetection technology.Data from the assay component NVS_LGIC_rGlyRStrySens was analyzed into 1 assay endpoint. This assay endpoint, NVS_LGIC_rGlyRStrySens, was analyzed in the positive analysis fitting direction relative to DMSO as the negative control and baseline of activity. Using a type of binding reporter, loss-of-signal activity can be used to understand changes in the binding as they relate to the gene Glra1. Furthermore, this assay endpoint can be referred to as a primary readout, because the performed assay has only produced 1 assay endpoint. To generalize the intended target to other relatable targets, this assay endpoint is annotated to the ion channel intended target family, where the subfamily is ligand-gated ion channel. […]
# [9] = target: Voltage-gated inwardly rectifying potassium channel KCNH2 (Homo sapiens) (UniProt Q12809); test: NVS_IC_hKhERGCh: NovaScreen (NVS) Ion Channel Assay for human Potassium Channel ERG (KhERGCh) (AID 2283333)
# Voltage-gated inwardly rectifying potassium channel KCNH2 (Homo sapiens), sequence (Q12809 whole entry, looked up): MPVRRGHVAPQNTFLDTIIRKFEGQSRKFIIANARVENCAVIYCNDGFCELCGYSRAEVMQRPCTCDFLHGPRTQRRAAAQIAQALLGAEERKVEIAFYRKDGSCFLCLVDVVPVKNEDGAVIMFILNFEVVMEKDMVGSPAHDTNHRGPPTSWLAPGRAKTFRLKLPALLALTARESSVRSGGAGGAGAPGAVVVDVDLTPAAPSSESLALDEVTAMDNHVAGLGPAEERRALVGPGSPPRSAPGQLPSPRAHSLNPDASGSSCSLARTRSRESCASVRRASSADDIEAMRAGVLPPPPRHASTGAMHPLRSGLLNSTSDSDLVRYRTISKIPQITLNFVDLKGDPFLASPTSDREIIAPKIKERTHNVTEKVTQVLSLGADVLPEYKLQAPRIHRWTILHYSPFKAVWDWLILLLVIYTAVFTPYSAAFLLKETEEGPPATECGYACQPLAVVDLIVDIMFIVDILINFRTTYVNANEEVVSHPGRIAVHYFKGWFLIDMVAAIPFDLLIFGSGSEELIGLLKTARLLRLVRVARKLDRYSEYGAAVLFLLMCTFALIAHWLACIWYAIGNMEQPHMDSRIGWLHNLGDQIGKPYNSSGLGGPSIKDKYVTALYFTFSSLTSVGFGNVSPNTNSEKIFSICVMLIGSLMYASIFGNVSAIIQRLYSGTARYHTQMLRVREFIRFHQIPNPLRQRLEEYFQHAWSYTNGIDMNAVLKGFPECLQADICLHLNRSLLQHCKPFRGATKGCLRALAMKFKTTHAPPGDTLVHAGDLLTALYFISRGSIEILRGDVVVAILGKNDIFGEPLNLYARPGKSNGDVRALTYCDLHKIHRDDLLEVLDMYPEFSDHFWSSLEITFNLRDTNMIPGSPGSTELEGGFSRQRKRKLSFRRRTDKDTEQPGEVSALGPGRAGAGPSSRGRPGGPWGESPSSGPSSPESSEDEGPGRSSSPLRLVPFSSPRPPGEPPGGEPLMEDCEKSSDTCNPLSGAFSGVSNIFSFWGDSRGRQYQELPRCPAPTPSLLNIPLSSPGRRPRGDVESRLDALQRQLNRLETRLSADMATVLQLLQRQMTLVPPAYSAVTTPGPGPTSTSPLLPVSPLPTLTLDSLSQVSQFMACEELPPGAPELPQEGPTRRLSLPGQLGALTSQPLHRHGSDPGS
# How it was run: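 Membranes from CHO cells expressing human ERG; displacement of radioligand measured by filtration and scintillation after 0.75 h. Single-concentration duplicate screen at 25 uM, then concentration-response for actives; DMSO baseline.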
smiles,measurement,setting,value
COC(=O)CCCCC(=O)OC,outcome,[1],inactive
CC1=C(/C=C/C(C)=C/C=C/C(C)=C/C(=O)O)C(C)(C)CCC1,outcome,[2],inactive
CCN(CC)CCNc1ccc(CNC=O)c2sc3ccc(OC)cc3c(=O)c12,AC50,[2],6.96 µM (active)
same,AC50,[3],19.2 µM (active)
same,AC50,[4],11.3 µM (active)
NC(=O)N1C(=O)C(C(=O)c2cc(Cl)cs2)c2cc(F)c(Cl)cc21 (stereo not drawn),outcome,[1],inactive
same,AC50,[2],25 µM (active)
ClC1=C(Cl)C(Cl)(Cl)C(Cl)=C1Cl,outcome,[5],inactive
C#C[C@]1(O)CC[C@H]2[C@@H]3CCC4=CC(=O)CC[C@@H]4[C@H]3CC[C@@]21C,AC50,NCBI gene 100848466,0.0183 µM (active)
CC#C[C@]1(O)CC[C@H]2[C@@H]3CCC4=CC(=O)CCC4=C3[C@@H](c3ccc(N(C)C)cc3)C[C@@]21C,outcome,[4],inactive
same,AC50,NCBI gene 100848466,0.00874 µM (active)
CCC(=C(c1ccc(O)cc1)c1ccc(OCCN(C)C)cc1)c1ccccc1,AC50,[2],4.37 µM (active) and 3.09 µM (active)
same,outcome,[2],inactive
same,AC50,[3],0.589 µM (active)
same,AC50,[4],1.33 µM (active)
Cc1oc(-c2ccccc2)nc1CCOc1ccc(C[C@H](Nc2ccccc2C(=O)c2ccccc2)C(=O)O)cc1,AC50,[2],4.35 µM (active)
CC[C@H](C)[C@@H](C(=O)O)n1sc2ccccc2c1=O,outcome,[1],inactive
O=C(OCCOCCOC(=O)c1ccccc1)c1ccccc1,outcome,[2],inactive
same,outcome,[6],inactive
O=c1c(-c2ccc(O)cc2)coc2cc(O)ccc12,AC50,[2],14 µM (active)
CN(C)C=O,outcome,[7],inactive
C[C@@H]1C[C@H]2[C@@H]3CCC4=CC(=O)C=C[C@]4(C)[C@@]3(F)[C@@H](O)C[C@]2(C)[C@@]1(O)C(=O)COP(=O)(O)O,outcome,[4],inactive
same,AC50,NCBI gene 100848466,10.5 µM (active)
NC(=O)N(O)[C@@H]1C=C[C@H](Oc2cccc(Oc3ccc(F)cc3)c2)C1,outcome,[8],inactive
same,outcome,[4],inactive
OCCC(F)(F)C(F)(F)C(F)(F)C(F)(F)C(F)(F)C(F)(F)C(F)(F)C(F)(F)F,outcome,[1],inactive
same,outcome,[6],inactive
CC(=O)NC1(c2cccc(F)c2)CCN(CC[C@@]2(c3ccc(Cl)c(Cl)c3)CN(c3ccccc3)C(=O)CO2)CC1,AC50,[9],14 µM (active)
same,outcome,[7],inactive
same,AC50,[3],0.835 µM (active)
same,AC50,[4],8.91 µM (active)
CCCOc1sc(C(=O)N2CCC(c3cc(CN)ccc3F)CC2)c(C)c1Br,AC50,[9],7.87 µM (active)
same,outcome,[2],inactive
same,AC50,[3],3.64 µM (active)
same,AC50,[4],7.46 µM (active)
CC[C@H](c1ccc(O)cc1)[C@@H](CC)c1ccc(O)cc1,AC50,[2],822 nM (active) and 258 nM (active)
CCCCCCCC(=O)O,outcome,[3],inactive
CCCCCCCCCCCCCCCS(=O)(=O)Oc1ccccc1,outcome,[6],inactive
CCCCCCCCCCCCc1ccccc1S(=O)(=O)O,AC50,[2],6.37 µM (active)
same,outcome,[5],inactive
same,AC50,NCBI gene 100848466,17.1 µM (active)
Oc1cc2ccccc2c2ccccc12,AC50,NCBI gene 100848466,18 µM (active)
COc1ccc([N+](=O)[O-])cc1N,outcome,[9],inactive
